From PMC7862700, “An all-to-all approach to the identification of sequence-specific readers for epigenetic DNA modifications on cytosine”

How the values were obtained:
Assay in all cases: DAPPL (digital affinity profiling via proximity ligation, sequencing); 10 mM Tris-HCl pH 7.5, 50 mM NaCl, 1 mM DTT, 4% glycerol, room temperature, 30 min; GST-TFs on glutathione beads, 16-mer random dsDNA library, 0.1% formaldehyde crosslink after washing; high values mean tight binding
FEV = biological target: T1, FEV (Homo sapiens, UniProt Q99581 1-238); conditions: protein: recombinant; tags: N-terminal GST; dsDNA, one strand shown
T1 sequence: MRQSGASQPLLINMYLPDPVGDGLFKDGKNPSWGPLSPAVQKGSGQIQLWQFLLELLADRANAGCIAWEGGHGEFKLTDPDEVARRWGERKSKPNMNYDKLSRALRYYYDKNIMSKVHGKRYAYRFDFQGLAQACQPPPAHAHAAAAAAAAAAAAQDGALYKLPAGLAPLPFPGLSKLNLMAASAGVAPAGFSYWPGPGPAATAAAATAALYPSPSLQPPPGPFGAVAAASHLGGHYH
Procedure, shortened: (§1)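 Human transcription factors were made in yeast as GST fusions, captured on glutathione beads and barcoded with DNA. With a tag-only sample included, the pool was incubated with 200 nmole of a random double-stranded 16-mer DNA library in Tris/NaCl/DTT/glycerol buffer at room temperature for 30 min, then crosslinked with 0.1% formaldehyde after washing, ligated by proximity, amplified and sequenced. For binding signal, each hexamer's read frequency for a factor is divided by its frequency for the tag-only sample.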

ETV5 = ETV5 (Homo sapiens, UniProt P41161 1-510); conditions: protein: recombinant; tags: N-terminal GST; dsDNA, one strand shown
ETV5, sequence (P41161 whole entry): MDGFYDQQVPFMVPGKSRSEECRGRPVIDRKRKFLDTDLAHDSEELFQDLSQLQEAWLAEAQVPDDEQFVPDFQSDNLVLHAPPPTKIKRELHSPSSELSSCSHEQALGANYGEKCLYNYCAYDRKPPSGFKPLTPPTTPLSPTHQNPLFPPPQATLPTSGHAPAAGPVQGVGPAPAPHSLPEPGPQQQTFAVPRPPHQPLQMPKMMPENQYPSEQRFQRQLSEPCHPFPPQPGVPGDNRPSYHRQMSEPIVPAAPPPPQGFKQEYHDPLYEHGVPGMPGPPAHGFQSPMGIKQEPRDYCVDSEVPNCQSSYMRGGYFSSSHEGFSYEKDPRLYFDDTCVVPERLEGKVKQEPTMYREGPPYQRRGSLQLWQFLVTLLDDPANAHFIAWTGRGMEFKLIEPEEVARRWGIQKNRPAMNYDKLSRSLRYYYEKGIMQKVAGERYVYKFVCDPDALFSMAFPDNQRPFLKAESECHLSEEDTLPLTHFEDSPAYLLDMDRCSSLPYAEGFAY
Procedure, shortened: as §1

HSF1 = HSF1 (Homo sapiens, UniProt Q00613 1-529); conditions: protein: recombinant; tags: N-terminal GST; chain copies: 3; dsDNA, one strand shown
HSF1, sequence (Q00613 whole entry): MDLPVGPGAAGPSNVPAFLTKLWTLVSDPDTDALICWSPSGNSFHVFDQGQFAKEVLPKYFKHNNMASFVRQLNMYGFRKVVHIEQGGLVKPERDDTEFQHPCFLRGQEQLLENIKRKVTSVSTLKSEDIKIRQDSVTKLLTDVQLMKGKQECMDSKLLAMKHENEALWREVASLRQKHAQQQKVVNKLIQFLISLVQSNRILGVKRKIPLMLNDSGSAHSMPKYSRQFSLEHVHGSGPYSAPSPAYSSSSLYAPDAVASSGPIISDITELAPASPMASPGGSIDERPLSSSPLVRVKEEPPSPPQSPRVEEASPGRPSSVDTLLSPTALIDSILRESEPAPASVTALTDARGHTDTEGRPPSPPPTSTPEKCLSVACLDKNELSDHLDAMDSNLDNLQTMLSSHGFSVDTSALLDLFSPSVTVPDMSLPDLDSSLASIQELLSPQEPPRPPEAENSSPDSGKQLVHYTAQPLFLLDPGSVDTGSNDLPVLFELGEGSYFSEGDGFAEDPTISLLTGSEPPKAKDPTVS
Procedure, shortened: as §1

SPIC = biological target: T2, SPIC (Homo sapiens, UniProt Q8N5J4 1-248); conditions: protein: recombinant; tags: N-terminal GST; dsDNA, one strand shown
T2 sequence: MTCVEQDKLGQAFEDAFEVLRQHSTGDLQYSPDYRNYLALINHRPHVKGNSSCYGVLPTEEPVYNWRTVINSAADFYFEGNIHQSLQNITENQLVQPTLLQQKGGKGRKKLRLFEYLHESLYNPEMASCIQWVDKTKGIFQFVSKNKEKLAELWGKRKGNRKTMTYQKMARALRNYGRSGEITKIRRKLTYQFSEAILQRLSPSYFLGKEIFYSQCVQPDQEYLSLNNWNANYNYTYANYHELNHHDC
Procedure, shortened: as §1

ELF4 = ELF4 (Homo sapiens, UniProt Q99607 1-663); conditions: protein: recombinant; tags: N-terminal GST; dsDNA, one strand shown
ELF4, sequence (Q99607 whole entry): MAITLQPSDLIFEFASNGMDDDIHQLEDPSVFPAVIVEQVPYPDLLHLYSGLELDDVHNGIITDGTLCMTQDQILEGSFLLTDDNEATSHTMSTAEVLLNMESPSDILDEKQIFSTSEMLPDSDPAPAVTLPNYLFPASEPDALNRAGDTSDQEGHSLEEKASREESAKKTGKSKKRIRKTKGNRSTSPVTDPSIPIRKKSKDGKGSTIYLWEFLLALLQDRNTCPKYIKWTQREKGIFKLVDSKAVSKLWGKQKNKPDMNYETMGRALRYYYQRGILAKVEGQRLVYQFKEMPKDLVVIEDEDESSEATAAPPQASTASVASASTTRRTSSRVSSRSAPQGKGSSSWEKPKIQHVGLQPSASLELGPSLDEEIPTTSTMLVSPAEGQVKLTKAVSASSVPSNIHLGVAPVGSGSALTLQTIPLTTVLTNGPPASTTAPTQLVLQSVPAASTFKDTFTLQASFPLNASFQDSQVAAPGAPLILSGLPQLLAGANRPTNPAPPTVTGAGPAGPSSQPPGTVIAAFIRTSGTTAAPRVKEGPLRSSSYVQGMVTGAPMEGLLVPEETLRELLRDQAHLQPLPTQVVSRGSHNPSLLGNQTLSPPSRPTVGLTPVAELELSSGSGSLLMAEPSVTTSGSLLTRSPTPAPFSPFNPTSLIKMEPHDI
Procedure, shortened: as §1

ELK4 = biological target: T3, ELK4 (Homo sapiens, UniProt P28324-2 1-405); conditions: protein: recombinant; tags: N-terminal GST; dsDNA, one strand shown
T3 sequence: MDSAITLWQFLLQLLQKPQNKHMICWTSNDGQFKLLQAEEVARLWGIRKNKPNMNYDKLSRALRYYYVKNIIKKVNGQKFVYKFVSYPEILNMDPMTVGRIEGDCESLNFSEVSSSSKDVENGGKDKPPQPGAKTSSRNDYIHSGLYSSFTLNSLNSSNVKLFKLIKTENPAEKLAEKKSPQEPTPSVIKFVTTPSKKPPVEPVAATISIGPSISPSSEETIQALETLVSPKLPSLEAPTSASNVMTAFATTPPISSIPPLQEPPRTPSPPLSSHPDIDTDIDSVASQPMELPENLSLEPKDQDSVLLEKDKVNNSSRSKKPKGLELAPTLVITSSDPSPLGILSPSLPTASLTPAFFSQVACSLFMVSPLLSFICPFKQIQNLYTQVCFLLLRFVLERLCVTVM
Procedure, shortened: as §1

ETV2 = biological target: T4, ETV2 (Homo sapiens, UniProt O00321 1-342); conditions: protein: recombinant; tags: N-terminal GST; dsDNA, one strand shown
T4 sequence: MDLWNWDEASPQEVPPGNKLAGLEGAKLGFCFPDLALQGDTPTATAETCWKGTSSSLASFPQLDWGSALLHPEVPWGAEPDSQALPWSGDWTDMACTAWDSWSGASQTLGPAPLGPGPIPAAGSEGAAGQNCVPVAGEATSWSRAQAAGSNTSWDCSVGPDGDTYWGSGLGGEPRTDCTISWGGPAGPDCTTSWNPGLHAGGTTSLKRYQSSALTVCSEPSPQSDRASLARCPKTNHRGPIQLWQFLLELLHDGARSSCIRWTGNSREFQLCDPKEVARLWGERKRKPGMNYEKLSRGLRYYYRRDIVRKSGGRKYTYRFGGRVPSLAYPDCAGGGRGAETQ
Procedure, shortened: as §1

ELF3 = biological target: T5, ELF3 (Homo sapiens, UniProt P78545 1-371); conditions: protein: recombinant; tags: N-terminal GST; dsDNA, one strand shown
T5 sequence: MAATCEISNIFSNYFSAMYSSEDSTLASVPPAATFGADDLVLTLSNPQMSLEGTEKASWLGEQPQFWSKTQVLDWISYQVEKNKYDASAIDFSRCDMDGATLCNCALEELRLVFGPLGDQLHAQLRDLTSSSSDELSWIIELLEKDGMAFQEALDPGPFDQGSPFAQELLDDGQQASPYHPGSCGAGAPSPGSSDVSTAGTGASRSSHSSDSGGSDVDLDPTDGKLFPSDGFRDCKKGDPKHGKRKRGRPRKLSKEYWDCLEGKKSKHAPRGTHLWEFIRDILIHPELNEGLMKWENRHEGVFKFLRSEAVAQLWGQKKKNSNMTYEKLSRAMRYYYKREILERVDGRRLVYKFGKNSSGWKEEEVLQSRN
Procedure, shortened: as §1

CRX = CRX (Homo sapiens, UniProt O43186 1-299); conditions: protein: recombinant; tags: N-terminal GST; dsDNA, one strand shown
CRX, sequence (O43186 whole entry): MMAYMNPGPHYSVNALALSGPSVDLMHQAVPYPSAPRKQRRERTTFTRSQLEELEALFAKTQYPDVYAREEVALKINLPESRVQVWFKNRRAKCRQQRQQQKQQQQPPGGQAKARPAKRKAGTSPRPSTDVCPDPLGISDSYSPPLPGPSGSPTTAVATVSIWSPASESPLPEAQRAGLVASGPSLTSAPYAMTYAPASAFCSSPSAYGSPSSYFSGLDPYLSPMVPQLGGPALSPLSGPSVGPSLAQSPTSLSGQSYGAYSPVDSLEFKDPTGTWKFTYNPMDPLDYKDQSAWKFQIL
Procedure, shortened: as §1

ETV1 = ETV1 (Homo sapiens, UniProt P50549 1-477); conditions: protein: recombinant; tags: N-terminal GST; dsDNA, one strand shown
ETV1, sequence (P50549 whole entry): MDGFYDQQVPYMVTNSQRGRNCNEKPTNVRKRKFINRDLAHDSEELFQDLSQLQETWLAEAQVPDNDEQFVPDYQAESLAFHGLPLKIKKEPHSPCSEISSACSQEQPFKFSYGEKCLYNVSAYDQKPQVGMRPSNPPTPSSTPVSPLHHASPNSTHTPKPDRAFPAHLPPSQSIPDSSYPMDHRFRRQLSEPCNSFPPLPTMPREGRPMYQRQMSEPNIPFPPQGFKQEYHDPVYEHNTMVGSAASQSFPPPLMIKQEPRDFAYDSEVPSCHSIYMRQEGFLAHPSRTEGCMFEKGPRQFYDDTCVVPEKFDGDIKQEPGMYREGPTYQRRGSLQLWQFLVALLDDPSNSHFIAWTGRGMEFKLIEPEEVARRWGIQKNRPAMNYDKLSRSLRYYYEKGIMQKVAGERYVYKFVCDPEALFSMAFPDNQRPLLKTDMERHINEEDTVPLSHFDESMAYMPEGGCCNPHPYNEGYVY
Procedure, shortened: as §1

ERF = biological target: T6, ERF (Homo sapiens, UniProt P50548 1-548); conditions: protein: recombinant; tags: N-terminal GST; dsDNA, one strand shown
T6 sequence: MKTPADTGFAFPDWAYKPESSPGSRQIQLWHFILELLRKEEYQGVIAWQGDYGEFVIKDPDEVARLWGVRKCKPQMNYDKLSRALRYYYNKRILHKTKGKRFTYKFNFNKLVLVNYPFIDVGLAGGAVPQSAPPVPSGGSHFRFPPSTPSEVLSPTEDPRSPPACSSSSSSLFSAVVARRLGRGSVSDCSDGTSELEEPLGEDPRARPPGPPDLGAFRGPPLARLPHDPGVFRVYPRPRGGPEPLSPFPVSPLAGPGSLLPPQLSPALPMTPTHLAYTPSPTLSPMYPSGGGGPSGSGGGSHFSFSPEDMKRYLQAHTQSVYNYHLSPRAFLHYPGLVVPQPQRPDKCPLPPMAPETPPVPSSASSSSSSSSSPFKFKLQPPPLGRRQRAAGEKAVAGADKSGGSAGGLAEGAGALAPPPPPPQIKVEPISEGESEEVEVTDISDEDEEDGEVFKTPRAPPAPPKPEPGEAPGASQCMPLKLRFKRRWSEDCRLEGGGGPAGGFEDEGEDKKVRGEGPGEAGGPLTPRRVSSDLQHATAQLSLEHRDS
Procedure, shortened: as §1

ETV3L = biological target: T7, ETV3L (Homo sapiens, UniProt Q6ZN32 1-361); conditions: protein: recombinant; tags: N-terminal GST; dsDNA, one strand shown
T7 sequence: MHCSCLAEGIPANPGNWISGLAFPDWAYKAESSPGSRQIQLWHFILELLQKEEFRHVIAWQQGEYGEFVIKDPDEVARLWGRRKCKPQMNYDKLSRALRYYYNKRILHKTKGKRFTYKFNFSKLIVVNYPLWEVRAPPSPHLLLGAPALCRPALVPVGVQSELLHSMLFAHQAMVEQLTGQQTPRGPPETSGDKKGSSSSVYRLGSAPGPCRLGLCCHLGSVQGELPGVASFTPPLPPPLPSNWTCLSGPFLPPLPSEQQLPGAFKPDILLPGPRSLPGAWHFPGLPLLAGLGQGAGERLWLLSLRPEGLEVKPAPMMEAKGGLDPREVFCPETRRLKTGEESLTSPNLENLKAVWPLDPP
Procedure, shortened: as §1

ETS2 = biological target: T8, ETS2 (Homo sapiens, UniProt P15036 1-469); conditions: protein: recombinant; tags: N-terminal GST; dsDNA, one strand shown
T8 sequence: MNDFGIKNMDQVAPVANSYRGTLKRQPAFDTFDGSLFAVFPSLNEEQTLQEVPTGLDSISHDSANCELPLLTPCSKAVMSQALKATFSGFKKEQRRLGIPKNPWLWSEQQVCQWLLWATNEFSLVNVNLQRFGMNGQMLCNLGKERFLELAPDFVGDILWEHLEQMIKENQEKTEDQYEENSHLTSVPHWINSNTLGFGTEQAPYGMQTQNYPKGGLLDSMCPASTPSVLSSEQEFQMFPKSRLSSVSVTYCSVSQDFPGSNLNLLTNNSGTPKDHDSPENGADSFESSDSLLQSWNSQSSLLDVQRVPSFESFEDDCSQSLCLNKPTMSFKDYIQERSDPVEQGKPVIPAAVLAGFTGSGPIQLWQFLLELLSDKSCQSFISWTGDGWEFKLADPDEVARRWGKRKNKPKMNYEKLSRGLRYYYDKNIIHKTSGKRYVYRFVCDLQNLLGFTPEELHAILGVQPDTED
Procedure, shortened: as §1

SPDEF = biological target: T9, SPDEF (Homo sapiens, UniProt O95238 1-335); conditions: protein: recombinant; tags: N-terminal GST; dsDNA, one strand shown
T9 sequence: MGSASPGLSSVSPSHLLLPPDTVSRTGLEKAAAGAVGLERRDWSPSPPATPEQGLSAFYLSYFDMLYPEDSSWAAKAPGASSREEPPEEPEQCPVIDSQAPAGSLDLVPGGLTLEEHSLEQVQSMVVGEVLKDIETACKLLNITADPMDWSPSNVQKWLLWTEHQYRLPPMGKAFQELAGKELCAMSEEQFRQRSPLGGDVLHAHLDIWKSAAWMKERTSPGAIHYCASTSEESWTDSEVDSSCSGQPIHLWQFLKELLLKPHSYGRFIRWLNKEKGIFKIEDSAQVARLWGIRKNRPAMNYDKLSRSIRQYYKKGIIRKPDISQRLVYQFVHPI
Procedure, shortened: as §1

ETV7 = biological target: T10, ETV7 (Homo sapiens, UniProt Q9Y603 1-341); conditions: protein: recombinant; tags: N-terminal GST; dsDNA, one strand shown
T10 sequence: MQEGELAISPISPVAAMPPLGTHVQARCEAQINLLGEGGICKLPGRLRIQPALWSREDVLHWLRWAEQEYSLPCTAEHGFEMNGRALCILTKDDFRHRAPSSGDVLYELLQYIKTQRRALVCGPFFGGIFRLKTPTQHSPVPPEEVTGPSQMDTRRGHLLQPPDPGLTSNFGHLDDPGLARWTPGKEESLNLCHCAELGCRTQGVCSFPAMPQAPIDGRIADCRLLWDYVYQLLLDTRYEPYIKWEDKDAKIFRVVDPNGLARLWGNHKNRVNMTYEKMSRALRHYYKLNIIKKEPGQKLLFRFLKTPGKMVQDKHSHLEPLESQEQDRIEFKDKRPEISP
Procedure, shortened: as §1

ELF5 = biological target: T11, ELF5 (Homo sapiens, UniProt Q9UKW6-2 1-255); conditions: protein: recombinant; tags: N-terminal GST; dsDNA, one strand shown
T11 sequence: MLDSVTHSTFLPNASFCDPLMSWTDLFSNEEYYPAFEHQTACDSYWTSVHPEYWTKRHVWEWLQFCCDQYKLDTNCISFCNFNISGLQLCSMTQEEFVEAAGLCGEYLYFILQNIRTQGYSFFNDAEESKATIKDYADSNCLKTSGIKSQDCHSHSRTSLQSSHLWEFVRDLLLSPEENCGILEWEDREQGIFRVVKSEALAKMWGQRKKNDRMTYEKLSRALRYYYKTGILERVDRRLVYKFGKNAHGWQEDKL
Procedure, shortened: as §1

ETV3 = biological target: T12, ETV3 (Homo sapiens, UniProt P41162-2 1-143); conditions: protein: recombinant; tags: N-terminal GST; dsDNA, one strand shown
T12 sequence: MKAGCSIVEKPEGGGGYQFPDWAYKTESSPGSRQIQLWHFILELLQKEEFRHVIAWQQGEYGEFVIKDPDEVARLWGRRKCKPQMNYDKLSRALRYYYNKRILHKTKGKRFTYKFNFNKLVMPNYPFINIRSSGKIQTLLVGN
Procedure, shortened: as §1

ETV6 = ETV6 (Homo sapiens, UniProt P41212 1-452); conditions: protein: recombinant; tags: N-terminal GST; dsDNA, one strand shown
ETV6, sequence (P41212 whole entry): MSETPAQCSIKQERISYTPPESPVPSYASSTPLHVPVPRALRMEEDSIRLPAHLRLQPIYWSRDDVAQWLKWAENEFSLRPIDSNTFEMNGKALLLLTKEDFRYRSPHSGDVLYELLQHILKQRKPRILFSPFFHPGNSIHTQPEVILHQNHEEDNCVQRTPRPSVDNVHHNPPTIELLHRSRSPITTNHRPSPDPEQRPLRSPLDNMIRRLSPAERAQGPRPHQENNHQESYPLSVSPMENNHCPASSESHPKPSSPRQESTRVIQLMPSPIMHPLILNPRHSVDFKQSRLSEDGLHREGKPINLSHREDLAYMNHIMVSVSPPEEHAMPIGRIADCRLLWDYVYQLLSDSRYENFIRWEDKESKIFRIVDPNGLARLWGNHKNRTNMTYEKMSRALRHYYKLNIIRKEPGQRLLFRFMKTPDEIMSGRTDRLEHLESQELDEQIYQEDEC
Procedure, shortened: as §1

## TTTCCC
FEV
  binding signal: 1.61 fold enrichment (6-mer frequency, TF over GST control)
ETV5
  binding signal: 1.93 fold enrichment (6-mer frequency, TF over GST control)
HSF1
  binding signal: 1.57 fold enrichment (6-mer frequency, TF over GST control)
SPIC
  binding signal: 1.87 fold enrichment (6-mer frequency, TF over GST control)
ELF4
  binding signal: 1.77 fold enrichment (6-mer frequency, TF over GST control)
ELK4
  binding signal: 1.47 fold enrichment (6-mer frequency, TF over GST control)
ETV2
  binding signal: 1.58 fold enrichment (6-mer frequency, TF over GST control)
ELF3
  binding signal: 1.43 fold enrichment (6-mer frequency, TF over GST control)
CRX
  binding signal: 1.43 fold enrichment (6-mer frequency, TF over GST control)
ETV1
  binding signal: 1.6 fold enrichment (6-mer frequency, TF over GST control)
ERF
  binding signal: 1.57 fold enrichment (6-mer frequency, TF over GST control)
ETV3L
  binding signal: 1.7 fold enrichment (6-mer frequency, TF over GST control)
ETS2
  binding signal: 1.71 fold enrichment (6-mer frequency, TF over GST control)
SPDEF
  binding signal: 1.45 fold enrichment (6-mer frequency, TF over GST control)
ETV7
  binding signal: 1.65 fold enrichment (6-mer frequency, TF over GST control)
ELF5
  binding signal: 2.51 fold enrichment (6-mer frequency, TF over GST control)
ETV3
  binding signal: 1.75 fold enrichment (6-mer frequency, TF over GST control)
ETV6
  binding signal: 1.97 fold enrichment (6-mer frequency, TF over GST control)
